Data reported in the supplement of paper PMC11732987, “Enantioselective OTUD7B fragment discovery through chemoproteomics screening and high-throughput optimisation” (Communications Chemistry, 2025).

Experiments:
Assay in all cases: log2 ratio of Biotin-Ahx-Ub-VS probe labelling (fragment/DMSO); higher = less target engagement (more negative = stronger competition), active = hit call of the paper (q ≤ 0.05, log2 ratio ≤ -1)
Conditions in all cases: compound concentration: 200 uM; treatment time: 3 h
[1] = target: USP9X (UniProt Q93008)
In short: (§1)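 Fragment (200 µM) or vehicle was incubated for 3 h with triplicate HEK293T lysate samples of 495 µg, which were then treated with Biotin-Ahx-Ub-VS at 0.5 µM final for 1 h. Labelled DUBs were enriched on NeutrAvidin, digested with LysC and trypsin, and analysed by diaPASEF LC-MS/MS. Values are average log2 fragment/vehicle ratios from an unpaired t-test on global-median-normalised Spectronaut label-free quantities, using proteins with ≥2 unique peptides.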

[2] = target: UniProt O00487
UniProt O00487, sequence (O00487 whole entry): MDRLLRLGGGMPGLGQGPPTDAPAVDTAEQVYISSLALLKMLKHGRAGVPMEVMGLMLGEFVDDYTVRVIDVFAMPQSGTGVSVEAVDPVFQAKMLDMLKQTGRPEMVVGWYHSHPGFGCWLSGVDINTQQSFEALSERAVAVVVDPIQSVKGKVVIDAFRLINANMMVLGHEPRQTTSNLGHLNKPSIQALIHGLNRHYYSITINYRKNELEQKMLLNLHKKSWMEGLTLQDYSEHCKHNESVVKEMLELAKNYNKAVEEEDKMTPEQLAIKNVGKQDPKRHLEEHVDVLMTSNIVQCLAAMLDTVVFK
In short: as §1

[3] = target: UniProt O00507
UniProt O00507, sequence (O00507 whole entry): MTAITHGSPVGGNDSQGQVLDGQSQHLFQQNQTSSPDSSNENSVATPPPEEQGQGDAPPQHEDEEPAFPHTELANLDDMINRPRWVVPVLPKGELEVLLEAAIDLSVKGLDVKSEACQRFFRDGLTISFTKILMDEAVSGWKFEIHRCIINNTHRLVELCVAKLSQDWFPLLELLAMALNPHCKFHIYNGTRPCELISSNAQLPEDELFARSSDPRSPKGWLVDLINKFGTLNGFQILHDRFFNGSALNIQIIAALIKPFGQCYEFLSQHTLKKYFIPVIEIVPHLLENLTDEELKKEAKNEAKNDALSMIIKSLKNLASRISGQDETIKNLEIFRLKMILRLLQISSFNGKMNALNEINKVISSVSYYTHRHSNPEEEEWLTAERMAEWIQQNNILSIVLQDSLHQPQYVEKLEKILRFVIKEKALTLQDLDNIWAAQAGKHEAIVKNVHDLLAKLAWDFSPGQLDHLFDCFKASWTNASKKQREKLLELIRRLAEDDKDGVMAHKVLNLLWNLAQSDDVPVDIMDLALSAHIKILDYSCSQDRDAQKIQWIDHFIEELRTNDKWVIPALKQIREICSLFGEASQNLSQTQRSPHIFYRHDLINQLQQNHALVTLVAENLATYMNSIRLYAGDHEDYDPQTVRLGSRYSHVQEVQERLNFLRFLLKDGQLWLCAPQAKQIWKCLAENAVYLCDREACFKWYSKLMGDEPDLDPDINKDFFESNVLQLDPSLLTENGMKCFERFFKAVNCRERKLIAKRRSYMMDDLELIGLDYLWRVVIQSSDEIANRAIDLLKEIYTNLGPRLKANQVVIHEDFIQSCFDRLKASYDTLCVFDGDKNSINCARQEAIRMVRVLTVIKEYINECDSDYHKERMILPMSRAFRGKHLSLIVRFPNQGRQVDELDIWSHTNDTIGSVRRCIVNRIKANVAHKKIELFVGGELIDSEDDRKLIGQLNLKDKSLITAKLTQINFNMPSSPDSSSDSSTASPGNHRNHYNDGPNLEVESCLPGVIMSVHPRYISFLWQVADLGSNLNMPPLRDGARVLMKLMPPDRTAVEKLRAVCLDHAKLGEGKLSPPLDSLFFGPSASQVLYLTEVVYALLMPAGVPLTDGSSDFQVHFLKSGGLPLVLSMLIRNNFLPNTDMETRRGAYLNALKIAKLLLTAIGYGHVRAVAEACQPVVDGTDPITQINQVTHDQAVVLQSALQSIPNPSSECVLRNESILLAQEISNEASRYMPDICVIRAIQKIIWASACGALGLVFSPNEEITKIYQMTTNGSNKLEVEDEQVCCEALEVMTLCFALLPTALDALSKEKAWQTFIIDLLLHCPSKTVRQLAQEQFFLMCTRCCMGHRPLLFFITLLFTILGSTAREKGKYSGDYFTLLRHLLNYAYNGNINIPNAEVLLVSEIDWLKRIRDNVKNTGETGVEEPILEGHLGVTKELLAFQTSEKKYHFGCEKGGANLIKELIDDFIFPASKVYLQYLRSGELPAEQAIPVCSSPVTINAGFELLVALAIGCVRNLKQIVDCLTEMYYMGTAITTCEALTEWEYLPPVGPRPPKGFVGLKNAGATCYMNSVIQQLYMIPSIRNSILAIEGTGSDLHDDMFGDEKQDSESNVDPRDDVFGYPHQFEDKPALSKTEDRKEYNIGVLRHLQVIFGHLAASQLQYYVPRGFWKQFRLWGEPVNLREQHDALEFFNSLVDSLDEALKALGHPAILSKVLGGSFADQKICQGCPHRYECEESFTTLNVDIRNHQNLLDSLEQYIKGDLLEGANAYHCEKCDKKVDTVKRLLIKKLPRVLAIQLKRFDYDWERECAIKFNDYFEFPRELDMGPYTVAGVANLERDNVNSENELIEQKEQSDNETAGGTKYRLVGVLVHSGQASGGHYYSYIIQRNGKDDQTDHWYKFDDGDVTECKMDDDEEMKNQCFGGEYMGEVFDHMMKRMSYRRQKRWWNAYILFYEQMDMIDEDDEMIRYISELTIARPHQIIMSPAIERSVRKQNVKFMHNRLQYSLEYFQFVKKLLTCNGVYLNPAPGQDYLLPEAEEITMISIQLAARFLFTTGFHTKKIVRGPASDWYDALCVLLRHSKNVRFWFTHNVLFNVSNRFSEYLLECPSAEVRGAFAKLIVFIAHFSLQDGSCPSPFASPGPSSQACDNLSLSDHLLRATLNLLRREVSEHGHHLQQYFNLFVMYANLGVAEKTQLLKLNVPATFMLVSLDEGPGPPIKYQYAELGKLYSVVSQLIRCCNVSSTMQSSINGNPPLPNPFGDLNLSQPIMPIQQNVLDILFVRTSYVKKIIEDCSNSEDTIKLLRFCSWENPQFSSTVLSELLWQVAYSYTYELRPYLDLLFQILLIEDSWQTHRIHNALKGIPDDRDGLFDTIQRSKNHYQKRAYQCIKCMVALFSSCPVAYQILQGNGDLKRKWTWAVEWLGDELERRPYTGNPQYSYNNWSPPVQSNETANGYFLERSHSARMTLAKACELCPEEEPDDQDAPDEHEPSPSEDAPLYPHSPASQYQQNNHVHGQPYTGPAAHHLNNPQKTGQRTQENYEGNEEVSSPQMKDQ
In short: as §1

[4] = target: UniProt P51784
UniProt P51784, sequence (P51784 whole entry): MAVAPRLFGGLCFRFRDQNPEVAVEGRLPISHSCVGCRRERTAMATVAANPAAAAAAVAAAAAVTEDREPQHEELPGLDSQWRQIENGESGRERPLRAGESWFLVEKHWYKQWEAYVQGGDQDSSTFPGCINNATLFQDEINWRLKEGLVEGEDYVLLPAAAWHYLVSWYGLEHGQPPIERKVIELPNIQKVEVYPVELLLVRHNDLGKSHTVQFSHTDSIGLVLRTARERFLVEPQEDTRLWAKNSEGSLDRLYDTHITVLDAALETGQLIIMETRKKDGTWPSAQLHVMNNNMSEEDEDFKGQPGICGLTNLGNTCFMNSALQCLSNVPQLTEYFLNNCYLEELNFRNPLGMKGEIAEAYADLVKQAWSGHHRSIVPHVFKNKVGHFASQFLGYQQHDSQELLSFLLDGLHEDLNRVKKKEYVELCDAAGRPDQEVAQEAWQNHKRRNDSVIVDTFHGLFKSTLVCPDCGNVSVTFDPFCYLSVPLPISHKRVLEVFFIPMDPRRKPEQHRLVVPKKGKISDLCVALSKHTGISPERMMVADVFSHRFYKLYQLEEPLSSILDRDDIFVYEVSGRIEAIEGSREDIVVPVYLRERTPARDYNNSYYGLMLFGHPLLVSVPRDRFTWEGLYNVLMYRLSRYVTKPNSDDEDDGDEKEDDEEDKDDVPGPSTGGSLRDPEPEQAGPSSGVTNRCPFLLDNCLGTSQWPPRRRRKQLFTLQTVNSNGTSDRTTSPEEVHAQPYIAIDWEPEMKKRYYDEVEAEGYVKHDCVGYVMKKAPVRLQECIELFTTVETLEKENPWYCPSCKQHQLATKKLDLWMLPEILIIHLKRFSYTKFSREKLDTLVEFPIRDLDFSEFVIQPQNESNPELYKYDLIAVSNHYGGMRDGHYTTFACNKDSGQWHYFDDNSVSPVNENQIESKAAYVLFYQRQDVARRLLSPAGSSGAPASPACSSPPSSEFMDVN
In short: as §1

[5] = target: T1, UniProt Q5T2D3
T1 sequence (whole entry): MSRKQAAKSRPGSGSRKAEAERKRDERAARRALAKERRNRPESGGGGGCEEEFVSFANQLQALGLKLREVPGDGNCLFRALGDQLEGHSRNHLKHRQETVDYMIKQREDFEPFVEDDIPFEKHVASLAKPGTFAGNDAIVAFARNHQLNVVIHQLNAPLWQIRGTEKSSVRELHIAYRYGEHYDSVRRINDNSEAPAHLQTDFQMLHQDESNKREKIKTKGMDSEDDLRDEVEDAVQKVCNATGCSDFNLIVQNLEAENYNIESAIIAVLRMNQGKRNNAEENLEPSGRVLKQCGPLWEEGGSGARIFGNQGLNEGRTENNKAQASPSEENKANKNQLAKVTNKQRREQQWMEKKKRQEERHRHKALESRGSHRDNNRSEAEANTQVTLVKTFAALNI
In short: as §1

[6] = target: T2, UniProt Q8TE49
T2 sequence (whole entry): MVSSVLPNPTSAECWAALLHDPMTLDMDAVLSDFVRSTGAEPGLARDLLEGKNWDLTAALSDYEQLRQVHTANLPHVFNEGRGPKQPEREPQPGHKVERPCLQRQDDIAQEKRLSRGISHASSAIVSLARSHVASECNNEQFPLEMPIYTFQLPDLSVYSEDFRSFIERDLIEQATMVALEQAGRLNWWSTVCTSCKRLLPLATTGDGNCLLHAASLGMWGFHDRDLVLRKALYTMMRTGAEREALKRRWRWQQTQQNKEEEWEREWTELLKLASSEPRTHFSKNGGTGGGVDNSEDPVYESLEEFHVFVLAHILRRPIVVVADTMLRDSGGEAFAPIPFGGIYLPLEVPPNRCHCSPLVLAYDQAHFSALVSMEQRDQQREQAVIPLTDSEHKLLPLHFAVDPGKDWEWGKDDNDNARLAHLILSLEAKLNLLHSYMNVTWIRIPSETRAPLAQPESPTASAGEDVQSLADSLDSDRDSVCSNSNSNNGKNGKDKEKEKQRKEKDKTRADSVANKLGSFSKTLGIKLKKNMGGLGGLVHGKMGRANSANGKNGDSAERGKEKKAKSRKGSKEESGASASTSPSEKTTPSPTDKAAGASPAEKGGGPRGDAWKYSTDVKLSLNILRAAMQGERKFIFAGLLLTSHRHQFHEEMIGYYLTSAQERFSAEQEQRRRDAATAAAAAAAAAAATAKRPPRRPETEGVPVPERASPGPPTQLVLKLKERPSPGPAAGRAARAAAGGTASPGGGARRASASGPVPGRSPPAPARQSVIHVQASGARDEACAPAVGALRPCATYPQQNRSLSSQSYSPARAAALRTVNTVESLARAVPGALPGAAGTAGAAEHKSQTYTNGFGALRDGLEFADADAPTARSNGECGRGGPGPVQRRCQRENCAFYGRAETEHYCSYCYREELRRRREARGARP
In short: as §1

[7] = target: T3, UniProt Q9P2H5
T3 sequence (whole entry): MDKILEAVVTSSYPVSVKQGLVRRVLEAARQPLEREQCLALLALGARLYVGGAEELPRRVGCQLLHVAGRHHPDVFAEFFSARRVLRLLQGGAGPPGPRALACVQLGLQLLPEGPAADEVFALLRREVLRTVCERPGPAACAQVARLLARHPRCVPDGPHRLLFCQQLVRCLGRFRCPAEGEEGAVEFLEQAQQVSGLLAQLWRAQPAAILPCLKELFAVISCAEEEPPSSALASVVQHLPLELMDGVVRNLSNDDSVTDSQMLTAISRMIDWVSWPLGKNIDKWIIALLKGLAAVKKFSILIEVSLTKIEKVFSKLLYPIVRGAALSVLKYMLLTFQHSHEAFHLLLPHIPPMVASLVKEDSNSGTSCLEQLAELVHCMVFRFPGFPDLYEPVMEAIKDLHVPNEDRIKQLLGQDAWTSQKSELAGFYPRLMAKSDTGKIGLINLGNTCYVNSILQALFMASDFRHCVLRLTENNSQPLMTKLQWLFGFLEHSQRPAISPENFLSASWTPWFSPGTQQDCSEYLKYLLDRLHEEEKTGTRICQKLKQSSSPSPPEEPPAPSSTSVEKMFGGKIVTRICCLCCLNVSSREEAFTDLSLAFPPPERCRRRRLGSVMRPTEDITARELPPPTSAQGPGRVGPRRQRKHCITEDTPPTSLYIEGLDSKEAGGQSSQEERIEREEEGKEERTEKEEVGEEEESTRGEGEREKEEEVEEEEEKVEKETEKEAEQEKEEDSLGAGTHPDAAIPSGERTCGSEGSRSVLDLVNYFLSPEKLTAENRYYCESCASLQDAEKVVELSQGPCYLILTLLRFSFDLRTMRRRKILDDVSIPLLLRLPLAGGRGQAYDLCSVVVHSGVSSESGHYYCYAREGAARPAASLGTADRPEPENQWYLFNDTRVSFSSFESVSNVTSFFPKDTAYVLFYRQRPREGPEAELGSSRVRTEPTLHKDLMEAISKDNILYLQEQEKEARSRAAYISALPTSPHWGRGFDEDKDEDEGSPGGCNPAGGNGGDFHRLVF
In short: as §1

[8] = target: T4, UniProt Q9UGI0
T4 sequence (whole entry): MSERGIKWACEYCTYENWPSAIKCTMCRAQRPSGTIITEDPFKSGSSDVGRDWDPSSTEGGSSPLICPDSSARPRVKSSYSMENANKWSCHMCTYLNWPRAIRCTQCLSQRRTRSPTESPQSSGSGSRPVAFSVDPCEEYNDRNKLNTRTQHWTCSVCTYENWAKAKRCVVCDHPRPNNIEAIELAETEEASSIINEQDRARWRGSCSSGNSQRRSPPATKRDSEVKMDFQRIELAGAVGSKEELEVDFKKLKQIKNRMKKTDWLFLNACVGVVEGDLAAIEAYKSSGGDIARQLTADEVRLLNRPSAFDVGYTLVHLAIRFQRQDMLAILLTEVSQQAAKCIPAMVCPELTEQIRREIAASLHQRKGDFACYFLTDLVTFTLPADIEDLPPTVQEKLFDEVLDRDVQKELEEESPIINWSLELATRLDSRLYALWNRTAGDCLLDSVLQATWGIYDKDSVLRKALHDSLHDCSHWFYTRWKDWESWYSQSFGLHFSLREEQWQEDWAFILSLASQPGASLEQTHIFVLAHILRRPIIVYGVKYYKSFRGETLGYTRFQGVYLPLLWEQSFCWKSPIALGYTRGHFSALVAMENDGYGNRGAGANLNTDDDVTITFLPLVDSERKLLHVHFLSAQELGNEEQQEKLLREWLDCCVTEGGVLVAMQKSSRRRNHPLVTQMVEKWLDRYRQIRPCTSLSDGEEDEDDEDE
In short: as §1

[9] = target: T5, YOD1 (UniProt Q5VVQ6)
T5 sequence (whole entry): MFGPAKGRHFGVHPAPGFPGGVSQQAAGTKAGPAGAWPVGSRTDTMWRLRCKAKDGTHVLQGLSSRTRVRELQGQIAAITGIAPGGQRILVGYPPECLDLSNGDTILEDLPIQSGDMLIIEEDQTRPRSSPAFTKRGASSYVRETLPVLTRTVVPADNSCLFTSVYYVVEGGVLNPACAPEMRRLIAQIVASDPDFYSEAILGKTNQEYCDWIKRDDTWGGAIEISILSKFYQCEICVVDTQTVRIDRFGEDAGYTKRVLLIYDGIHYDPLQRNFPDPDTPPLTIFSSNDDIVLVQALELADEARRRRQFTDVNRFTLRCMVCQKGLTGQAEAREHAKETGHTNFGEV
In short: as §1

Measured: log2 ratio of Biotin-Ahx-Ub-VS probe labelling

O=C(CCl)NCc1cccc(N2CCCC2=O)c1
inactive: [1] -0.272 | [2] 0.135 | [3] -0.0239 | [4] 0.0359 | [5] 0.0544 | [6] -0.351 | [7] 0.0802 | [8] -0.491 | [9] 0.144
